Compound activity as filed in PubChem.
Compounds with a hit are over-represented: about 4.6% of the library has one in this group of screens.
FAS TE block: FAS thioesterase (human) inhibition. recombinant FAS-TE, OMFH fluorogenic substrate, fluorescence endpoint. AID 602261. P49327. actives 0.67% (n = 360,000). inhibition, % at 15 µM;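 active means compounds whose normalised, plate-corrected inhibition of enzyme fluorescence in the single-dose primary screen is 50% or more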;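 further: 0% = DMSO with enzyme and 100% = substrate without enzyme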
ADAM17 inh: inhibits human ADAM17. P78536. recombinant ADAM17, EDANS/DABCYL FRET peptide cleavage. inhibition, % at 6.95 µM. actives 0.83% (n = 370,000). AID 720648;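 active means inhibition above the mean of compounds lying between control limits plus 3 SD, set per campaign, cut at about 8.5% in these data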;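 further: 0% = DMSO-only wells as the low control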
NR3A LBD binder: modulators (binders) of human NR3A ligand-binding domain; NR3A LBD differential scanning fluorimetry, Tm shift; 0% = protein alone, 100% = glycine-bound protein; Tm shift relative to glycine control, % at 25 µM; actives 2.5% (n = 340,000);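 active means melting temperature shift of at least 10% of the positive control shift, at one fixed dose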
ADAM10 inh: ADAM10 inhibition, QFRET primary screen; O14672; actives 0.62% (n = 370,000); inhibition, % at 7 µM; AID 720582; recombinant ADAM10, EDANS/DABCYL FRET peptide cleavage, 3 h;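 active means inhibition above a per-campaign cutoff equal to the mean of compounds falling between control-based bounds plus 3 SD, cut at about 20% in these data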;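 further: 0% = DMSO wells while the 100% control is not disclosed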
Target sequence (O14672 214-748 limits assumed): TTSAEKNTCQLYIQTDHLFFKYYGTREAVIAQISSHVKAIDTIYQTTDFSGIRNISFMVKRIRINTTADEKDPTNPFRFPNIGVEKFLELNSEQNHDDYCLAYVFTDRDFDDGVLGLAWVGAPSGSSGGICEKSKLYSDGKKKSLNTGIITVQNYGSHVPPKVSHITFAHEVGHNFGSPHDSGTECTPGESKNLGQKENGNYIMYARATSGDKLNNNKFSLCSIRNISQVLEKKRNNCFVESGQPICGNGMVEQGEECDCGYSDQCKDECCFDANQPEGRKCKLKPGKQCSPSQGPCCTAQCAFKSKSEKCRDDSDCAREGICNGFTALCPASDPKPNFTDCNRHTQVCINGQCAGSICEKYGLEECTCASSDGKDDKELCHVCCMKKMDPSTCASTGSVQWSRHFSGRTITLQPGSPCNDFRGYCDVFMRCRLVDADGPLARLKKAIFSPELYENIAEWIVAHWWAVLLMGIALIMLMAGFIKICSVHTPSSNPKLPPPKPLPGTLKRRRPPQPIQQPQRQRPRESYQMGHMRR
KLK7 zymogen act: activators of human kallikrein-7 zymogen; P49862; purified proKLK7, EDANS-DABCYL substrate fluorescence; 100% is mature enzyme control, 0% vehicle; activation, % at 7 µM; actives 0.9% (n = 370,000);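 active means activation above the mean of all tested compounds plus 3 SD, computed per campaign excluding outliers beyond control limits, cut at about 13% in these data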
An asterisk follows results filed as active; nt = not tested or not shown.

SMILES | FAS TE block | ADAM17 inh | NR3A LBD binder | ADAM10 inh | KLK7 zymogen act
CCCCOC(=O)C1CN(c2ccccc2)N=C1C(=O)OCC (centres undefined) | 11 | -73 | 15* | -215 | -1
FC(F)(F)c1cccc(NC(=S)NC(c2ccccc2)c2ccccc2)c1 | 28 | 7 | 30* | 12 | 0
CC(=O)Nc1ccc(NC(=O)c2ccc(NS(=O)(=O)c3cccc4cccnc34)cc2)cc1 | -2 | 4 | 19* | 3 | 0
CC(C)[C@H]1/C(=C/C2CC2)N2C(=O)C[C@H](c3ccccc3)N=C2N1C | nt | -3 | nt | -12 | nt
Cc1nc(N)sc1C(=O)N/N=C/c1c[nH]c2ccccc12 | -8 | -6 | 24* | 3 | 0
CCN1C(=O)[C@H]2[C@@H](c3ccc(-c4cccc(Cl)c4)c(OC)c3)N[C@@](Cc3ccccc3)(C(=O)OC)[C@H]2C1=O | 47 | -3 | -1 | -11 | 0
Cc1cc(C)c2c(=O)n(CC(=O)NCCCN3CCOCC3)sc2n1 | 4 | nt | 19* | nt | nt
CCOc1cc(/C=C(/C#N)C(=O)Nc2ccc(O)cc2)cc(Br)c1O | 2 | 3 | 13* | 4 | 1
Nc1nc(Cl)nc2c1ncn2C1OCC(O)C(O)C1O (centres undefined) | 1 | -3 | 1 | -2 | 0
O=C(CSc1nnc2c(n1)[nH]c1ccc(S(=O)(=O)N3CCOCC3)cc12)Nc1ccc(F)c(F)c1 | -9 | 2 | 35* | 5 | 0
O=C(CSc1n[nH]c(-c2cccnc2)n1)Nc1ccc([N+](=O)[O-])cc1 | -3 | 3 | 10* | 9 | 1
COc1cccc(-c2cc(C(=O)Nc3ccc(N(C)C(C)=O)cc3)c3cc(Br)ccc3n2)c1 | 44 | 8 | 0 | 20* | -4
O=C(Nc1ccccc1C(=O)O)c1cccc(NC(=O)c2ccc(Br)o2)c1 | 2 | 6 | 2 | -8 | 1
COC(=O)c1cn[nH]c1NC(=S)Nc1ccc(C)cc1Cl | -161 | 3 | 30* | 10 | 0
CCCc1cn(-c2ccc3c(c2)[C@@]2(CC(=O)N(C)C2c2ccccc2)C(=O)N3CC(C)C)nn1 (some centres undefined) | nt | 0 | nt | -3 | 0
COC(=O)[C@]12C[C@H](CC(=O)NCCC(C)C)C(=O)N(CCC3=CCCCC3)C1=C[C@H](COCc1ccccc1)O[C@@H]2C | nt | -2 | nt | 2 | 1
Oc1c(Cl)cc(Cl)cc1/C=N/NC(=S)NC1CC2C=CC1C2 (centres undefined) | 38 | -104 | 12* | -206 | -157
O=C(c1ccccc1)N1N=C(c2ccc(F)cc2)CC1c1ccc(F)cc1 (centres undefined) | 7 | 1 | -1 | 6 | 0
N/C(=N\OC(=O)/C=C/c1ccccc1Cl)c1ccncc1 | -5 | 0 | 12* | -2 | 0
CC(C)c1ccc(Nc2nnc(SCC(=O)Nc3ncc(S(=O)(=O)c4ccc([N+](=O)[O-])cc4)s3)s2)cc1 | -18 | 1 | 13* | 9 | 0
CC(=O)NC1C(=O)N(CCN2CCOCC2)c2ccc(Br)cc21 (centres undefined) | 0 | -2 | 18* | -6 | 0
O=C(N/N=C\C=C\c1ccco1)c1cc(-c2ccc3ccccc3c2)n[nH]1 | 6 | 1 | 15* | 1 | -1
CC(=O)N1CCN(C2=NC(=O)N(c3ccc(Br)cc3)C(=O)C2)CC1 | nt | -2 | nt | -7 | 0
O=S(=O)(NC1CCCCC1)c1ccc(Br)cc1 | 8 | -4 | 0 | 3 | 0
COc1cc(OC)c(NC(=O)C(Sc2nc(C)cc(C)c2C#N)c2ccccc2)cc1Cl (centres undefined) | nt | -4 | nt | -6 | 0
SMILES | FAS TE block | ADAM17 inh | NR3A LBD binder | ADAM10 inh | KLK7 zymogen act
O=C(NCCc1nc2ccccc2n1C/C=C/c1ccccc1)C1CCCCC1 | nt | 0 | nt | 12 | nt
Cc1[nH]c2ccccc2c1/C=N/Nc1ccc([N+](=O)[O-])cc1S(=O)(=O)Nc1ccc(Cl)cc1 | 17 | 0 | 9 | -8 | 1
O=C(N/N=C/c1ccc(F)cc1)c1cc(-c2ccc3c(c2)OCO3)n[nH]1 | -6 | 0 | 29* | 15 | 0
FC(F)(F)c1cc(-c2ccccc2)nc(N2CCCCCC2)n1 | 12 | -6 | 11* | 0 | 0
c1ccc(COc2ccc(Nc3ncnc4nc[nH]c34)cc2)cc1 | -107 | 1 | 26* | -5 | 0
O=[N+]([O-])c1cccc(/C=N/Nc2nc(N3CCOCC3)nc(N3CCOCC3)n2)c1 | 12 | -2 | 0 | 0 | -1
CCNC(=O)N1CCN(c2ccc(N3CCN(C(=O)NCC)[C@H](C)C3)c(C)c2)[C@@H](C)C1 | nt | -3 | nt | -7 | 1
CSCCC(NC(=O)c1ccc(C)o1)C(=O)O (centres undefined) | -5 | -6 | 15* | 6 | 0
N#Cc1ccc(Cn2ccc3ccc(-c4ccc5ccn(C(=O)C6CCCCC6)c5c4)cc32)cc1 | nt | -10 | nt | -27 | -1
CSC1=N/C(=C\c2ccccc2F)C(=O)S1 | -6 | 3 | 16* | 6 | 0
Cc1ccc(C(=O)Nc2nnc(-c3ccc(C(C)(C)C)cc3)s2)cc1 | -3 | -4 | 10* | -2 | 0
N/C(=N\S(=O)(=O)c1cc(C(F)(F)F)cc(C(F)(F)F)c1)c1ccncc1 | 2 | -3 | 15* | -8 | 0
CNS(=O)(=O)c1cccc(C(=O)OCC(=O)N2c3ccccc3CC2C)c1 (centres undefined) | -1 | -2 | 14* | 4 | 0
COc1cc(/C=N/NC(=O)c2cccc(S(=O)(=O)N3CCCC3)c2)ccc1O | -4 | -5 | 15* | 3 | 0
C[C@H]1[C@@H](OC(=O)N2CCN(c3ccccc3)CC2)CC[C@@]23CCCN2C(=O)CCC[C@@H]13 | nt | -3 | nt | -2 | nt
COC(=O)C1CN(C2CC2)CCS(=O)(=O)N1Cc1cn(Cc2ccc(Cl)cc2)nn1 (centres undefined) | nt | 1 | nt | -3 | 1
Cc1ccc(NC(=S)NC(=O)c2ccc(-c3ccc(Cl)cc3)o2)c(O)c1 | 10 | 1 | 34* | -1 | 0
COc1cccc(-c2nnc3n2N=C(c2ccc(Cl)cc2)CS3)c1 | nt | -3 | nt | -7 | 1
CC(=O)O[C@@H]1C=C[C@@H](C#Cc2ccc(C(C)(C)C)cc2)O[C@@H]1COC(=O)NCc1ccccc1 | nt | 2 | nt | -9 | 1
COc1cc2c(cc1OC)CC(=O)N(C)CC2 | -10 | 0 | 1 | 3 | 1
COC(=O)[C@]12C[C@H](CC(=O)NCc3cccc(C(F)(F)F)c3)C(=O)N(Cc3ccc(Cl)cc3Cl)C1=C[C@H](C1CCCC1)O[C@@H]2C | nt | -4 | nt | -6 | 0
N#C/C(=C\c1cccs1)c1nc2ccccc2[nH]1 | -18 | -18 | 22* | -49 | -2
C#CCN1CC(N(C)CCO)CS1(=O)=O (centres undefined) | nt | 0 | nt | -2 | 0
COc1ccc(-c2csc(C(O)(c3ccccc3)C(F)(F)F)n2)cc1 (centres undefined) | 26 | 8 | nt | 19 | 0
O=C(N/N=C1\CCCc2c1[nH]c1ccc(Cl)cc21)c1ccncc1 | 5 | -11 | -12 | -35 | 1
CCOC(=O)c1nn(-c2ccccc2)cc1O | -2 | -9 | 10* | -14 | -2
